# This excerpt belongs to a sample that is enriched for the strongest signals.
# B1: Langerin K299A/K313A (Homo sapiens), Q9UJ71 (protein)
# chain: STLNAQIPELKSDLEKASALNTKIRALQGSLENMSKLLKRQNDILQVVSQGWKYFKGNFYYFSLIPKTWYSAEQFCVSRNSHLTSVTSESEQEFLYKTAGGLIYWIGLTKAGMEGDWSWVDDTPFNKVQSARFWIPGEPNNAGNNEHCGNIAAPSLQAWNDAPCDATFLFICKRPYVPSEP
# Experiments:
# Experiment in all cases: glycan array binding signal (z-score within array); higher = stronger binding
# Details in all cases: glycan notation: IUPAC condensed, linker removed
# [1] = target: Fuc(a1-2)Gal(b1-3)GlcNAc(b1-3)[Neu5Ac(a2-6)Gal(b1-4)GlcNAc(b1-6)]Gal(b1-4)Glc
# Outline: (§1)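 Negative Z-scores can be read as non-binding. The Z-score is calculated within each array and then averaged across arrays of one protein sequence at different concentrations or buffers and across linkers. Arrays, 3228 in all, were curated from the Consortium for Functional Glycomics database and kept only where the protein sequence was available.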
# [2] = target: Fuc(a1-2)Gal(b1-4)GlcNAc(b1-2)Man
# Outline: as §1
# [3] = target: Fuc(a1-2)Gal(b1-4)GlcNAc(b1-2)[Fuc(a1-2)Gal(b1-4)GlcNAc(b1-4)]Man(a1-3)[Fuc(a1-2)Gal(b1-4)GlcNAc(b1-2)Man(a1-6)]Man(b1-4)GlcNAc(b1-4)GlcNAc
# Outline: as §1
# [4] = target: Fuc(a1-2)Gal(b1-4)GlcNAc(b1-3)Gal(b1-4)GlcNAc(b1-3)Gal(b1-4)GlcNAc
# Outline: as §1
# [5] = target: Fuc(a1-2)[Gal(a1-3)]Gal(b1-3)GalNAc(b1-3)Gal(a1-4)Gal(b1-4)Glc
# Outline: as §1
# [6] = target: Fuc(a1-3)[Gal(b1-4)]Glc6S
# Outline: as §1
# [7] = target: Fuc(a1-3)[Gal(b1-4)]GlcNAc(b1-2)Man(a1-3)[Fuc(a1-3)[Gal(b1-4)]GlcNAc(b1-2)Man(a1-6)]Man(b1-4)GlcNAc(b1-4)GlcNAc
# Outline: as §1
# [8] = target: Fuc(a1-3)[Gal(b1-4)]GlcNAc(b1-3)Gal(b1-3)[Fuc(a1-4)]GlcNAc
# Outline: as §1
# [9] = target: Fuc(a1-3)[Gal(b1-4)]GlcNAc(b1-3)Gal(b1-4)[Fuc(a1-3)]GlcNAc
# Outline: as §1
# [10] = target: Fuc(a1-3)[Gal(b1-4)]GlcNAc(b1-3)GalNAc
# Outline: as §1
# Gal(a1-3)Gal = target: Gal(a1-3)Gal
# Outline: as §1
# [11] = target: Gal(a1-3)Gal(b1-3)GlcNAc(b1-2)Man(a1-3)[Gal(a1-3)Gal(b1-3)GlcNAc(b1-2)Man(a1-6)]Man(b1-4)GlcNAc(b1-4)GlcNAc
# Outline: as §1
# [12] = target: Gal(a1-3)Gal(b1-4)[Fuc(a1-3)]GlcNAc(b1-2)Man(a1-3)[Gal(a1-3)Gal(b1-4)[Fuc(a1-3)]GlcNAc(b1-2)Man(a1-6)]Man(b1-4)GlcNAc(b1-4)GlcNAc
# Outline: as §1
# Gal(a1-4)Gal(b1-4)GlcNAc = target: Gal(a1-4)Gal(b1-4)GlcNAc
# Outline: as §1
# [13] = target: Gal(b1-3)GalNAc(b1-3)Gal(a1-4)Gal(b1-4)Glc
# Outline: as §1
# [14] = target: Gal(b1-3)GlcNAc(a1-3)Gal(b1-4)GlcNAc
# Outline: as §1
# [15] = target: Gal(b1-3)GlcNAc(b1-3)GalNAc
# Outline: as §1
# [16] = target: Gal(b1-3)[Fuc(a1-4)]GlcNAc(b1-2)Man(a1-3)[Gal(b1-3)[Fuc(a1-4)]GlcNAc(b1-2)Man(a1-6)]Man(b1-4)GlcNAc(b1-4)[Fuc(a1-6)]GlcNAc
# Outline: as §1
# [17] = target: Gal(b1-3)[Neu5Ac(a2-6)]GalNAc
# Outline: as §1
# [18] = target: Gal(b1-4)GlcNAc(b1-2)[Gal(b1-4)GlcNAc(b1-4)]Man(a1-3)[GlcNAc(b1-4)][Gal(b1-4)GlcNAc(b1-2)Man(a1-6)]Man(b1-4)GlcNAc(b1-4)GlcNAc
# Outline: as §1
# [19] = target: Gal(b1-4)GlcNAc(b1-3)Gal(b1-4)Glc
# Outline: as §1
# [20] = target: Gal(b1-4)GlcNAc(b1-3)Gal(b1-4)GlcNAc(b1-2)Man(a1-3)[Gal(b1-4)GlcNAc(b1-3)Gal(b1-4)GlcNAc(b1-2)Man(a1-6)]Man(b1-4)GlcNAc(b1-4)GlcNAc
# Outline: as §1
# [21] = target: Gal(b1-4)GlcNAc(b1-3)Gal(b1-4)GlcNAc(b1-3)Gal(b1-4)GlcNAc(b1-3)Gal(b1-4)GlcNAc(b1-2)Man(a1-3)[Gal(b1-4)GlcNAc(b1-3)Gal(b1-4)GlcNAc(b1-3)Gal(b1-4)GlcNAc(b1-3)Gal(b1-4)GlcNAc(b1-2)Man(a1-6)]Man(b1-4)GlcNAc(b1-4)[Fuc(a1-6)]GlcNAc
# Outline: as §1
# [22] = target: Gal(b1-4)GlcNAc(b1-3)Gal(b1-4)GlcNAc(b1-3)Gal(b1-4)GlcNAc(b1-3)Gal(b1-4)GlcNAc(b1-2)[Gal(b1-4)GlcNAc(b1-3)Gal(b1-4)GlcNAc(b1-3)Gal(b1-4)GlcNAc(b1-3)Gal(b1-4)GlcNAc(b1-6)]Man(a1-6)[Gal(b1-4)GlcNAc(b1-3)Gal(b1-4)GlcNAc(b1-3)Gal(b1-4)GlcNAc(b1-3)Gal(b1-4)GlcNAc(b1-2)Man(a1-3)]Man(b1-4)GlcNAc(b1-4)[Fuc(a1-6)]GlcNAc
# Outline: as §1
# Gal3S(b1-4)Glc6S = target: Gal3S(b1-4)Glc6S
# Outline: as §1
# [23] = target: Gal3S(b1-4)[Fuc(a1-3)]Glc6S
# Outline: as §1
# Gal6S(b1-3)GlcNAc = target: Gal6S(b1-3)GlcNAc
# Outline: as §1
# [24] = target: GalNAc(a1-3)GalNAc(b1-3)Gal(a1-4)Gal(b1-4)Glc
# Outline: as §1
# [25] = target: GalNAc(b1-3)Gal(a1-6)Gal(b1-4)Glc
# Outline: as §1
# [26] = target: GalNAc3S(b1-4)[Fuc(a1-3)]GlcNAc
# Outline: as §1
# Glc(a1-4)Glc = target: Glc(a1-4)Glc
# Outline: as §1
# GlcA(b1-3)Gal = target: GlcA(b1-3)Gal
# Outline: as §1
# [27] = target: GlcNAc(b1-2)Gal(b1-3)GalNAc
# Outline: as §1
# [28] = target: GlcNAc(b1-3)Gal(b1-4)GlcNAc(b1-2)Man(a1-3)[GlcNAc(b1-3)Gal(b1-4)GlcNAc(b1-2)Man(a1-6)]Man(b1-4)GlcNAc(b1-4)GlcNAc
# Outline: as §1
# [29] = target: GlcNAc(b1-3)Gal(b1-4)GlcNAc(b1-2)[GlcNAc(b1-3)Gal(b1-4)GlcNAc(b1-6)]Man(a1-6)[GlcNAc(b1-3)Gal(b1-4)GlcNAc(b1-2)Man(a1-3)]Man(b1-4)GlcNAc(b1-4)GlcNAc
# Outline: as §1
# [30] = target: GlcNAc(b1-3)Gal(b1-4)GlcNAc(b1-3)Gal(b1-4)GlcNAc(b1-2)Man(a1-3)[GlcNAc(b1-3)Gal(b1-4)GlcNAc(b1-3)Gal(b1-4)GlcNAc(b1-2)Man(a1-6)]Man(b1-4)GlcNAc(b1-4)GlcNAc
# Outline: as §1
# [31] = target: GlcNAc(b1-3)Gal(b1-4)GlcNAc(b1-3)Gal(b1-4)GlcNAc(b1-3)Gal(b1-4)GlcNAc(b1-2)Man(a1-3)[GlcNAc(b1-3)Gal(b1-4)GlcNAc(b1-3)Gal(b1-4)GlcNAc(b1-3)Gal(b1-4)GlcNAc(b1-2)Man(a1-6)]Man(b1-4)GlcNAc(b1-4)[Fuc(a1-6)]GlcNAc
# Outline: as §1
# [32] = target: GlcNAc(b1-3)Gal(b1-4)GlcNAc(b1-3)Gal(b1-4)GlcNAc(b1-3)Gal(b1-4)GlcNAc(b1-3)Gal(b1-4)GlcNAc(b1-2)Man(a1-3)[GlcNAc(b1-3)Gal(b1-4)GlcNAc(b1-3)Gal(b1-4)GlcNAc(b1-3)Gal(b1-4)GlcNAc(b1-3)Gal(b1-4)GlcNAc(b1-2)Man(a1-6)]Man(b1-4)GlcNAc(b1-4)GlcNAc
# Outline: as §1
# [33] = target: GlcNAc(b1-3)Gal(b1-4)GlcNAc(b1-6)[GlcNAc(b1-3)Gal(b1-3)]GalNAc
# Outline: as §1
# [34] = target: GlcNAc(b1-4)Gal(b1-4)GlcNAc
# Outline: as §1
# Kdn(a2-6)Gal(b1-4)GlcNAc = target: Kdn(a2-6)Gal(b1-4)GlcNAc
# Outline: as §1
# Man(a1-2)Man(a1-3)Man = target: Man(a1-2)Man(a1-3)Man
# Outline: as §1
# [35] = target: Man(a1-3)[Man(a1-6)]Man(a1-6)[Man(a1-3)]Man(b1-4)GlcNAc(b1-4)GlcNAc
# Outline: as §1
# [36] = target: Neu5Ac(a2-3)Gal(b1-3)GlcNAc6S
# Outline: as §1
# [37] = target: Neu5Ac(a2-3)Gal(b1-4)GlcNAc(b1-3)Gal(b1-4)GlcNAc(b1-3)Gal(b1-4)GlcNAc
# Outline: as §1
# [38] = target: Neu5Ac(a2-3)Gal(b1-4)[Fuc(a1-3)]GlcNAc(b1-3)GalNAc
# Outline: as §1
# [39] = target: Neu5Ac(a2-3)Gal(b1-4)[Fuc(a1-3)]GlcNAc6S
# Outline: as §1
# [40] = target: Neu5Ac(a2-3)[GalNAc(b1-4)]Gal(b1-4)GlcNAc
# Outline: as §1
# [41] = target: Neu5Ac(a2-3)[GalNAc(b1-4)]Gal(b1-4)GlcNAc(b1-3)GalNAc
# Outline: as §1
# Neu5Ac(a2-6)Gal = target: Neu5Ac(a2-6)Gal
# Outline: as §1
# [42] = target: Neu5Ac(a2-6)Gal(b1-3)GlcNAc(b1-3)[Gal(b1-4)GlcNAc(b1-6)]Gal(b1-4)Glc
# Outline: as §1
# [43] = target: Neu5Ac(a2-6)Gal(b1-4)GlcNAc(b1-2)Man(a1-3)[Neu5Ac(a2-6)Gal(b1-4)GlcNAc(b1-2)Man(a1-6)]Man(b1-4)GlcNAc(b1-4)[Fuc(a1-6)]GlcNAc
# Outline: as §1
# Neu5Ac(a2-6)GalNAc = target: Neu5Ac(a2-6)GalNAc
# Outline: as §1
# Neu5Ac(b2-6)GalNAc = target: Neu5Ac(b2-6)GalNAc
# Outline: as §1
binder,measurement,setting,value
B1,glycan array binding signal (z-score),[1],0.388
same,glycan array binding signal (z-score),[2],-0.127
same,glycan array binding signal (z-score),[3],2.71
same,glycan array binding signal (z-score),[4],0.332
same,glycan array binding signal (z-score),[5],-0.015
same,glycan array binding signal (z-score),[6],3.28
same,glycan array binding signal (z-score),[7],0.222
same,glycan array binding signal (z-score),[8],0.313
same,glycan array binding signal (z-score),[9],0.842
same,glycan array binding signal (z-score),[10],-0.202
same,glycan array binding signal (z-score),Gal(a1-3)Gal,-0.327
same,glycan array binding signal (z-score),[11],1.22
same,glycan array binding signal (z-score),[12],0.892
same,glycan array binding signal (z-score),Gal(a1-4)Gal(b1-4)GlcNAc,-0.009
same,glycan array binding signal (z-score),[13],-0.916
same,glycan array binding signal (z-score),[14],-0.826
same,glycan array binding signal (z-score),[15],0
same,glycan array binding signal (z-score),[16],1.85
same,glycan array binding signal (z-score),[17],0.445
same,glycan array binding signal (z-score),[18],-0.95
same,glycan array binding signal (z-score),[19],-0.709
same,glycan array binding signal (z-score),[20],3.14
same,glycan array binding signal (z-score),[21],3.97
same,glycan array binding signal (z-score),[22],3.09
same,glycan array binding signal (z-score),Gal3S(b1-4)Glc6S,-0.193
same,glycan array binding signal (z-score),[23],5.35
same,glycan array binding signal (z-score),Gal6S(b1-3)GlcNAc,-0.241
same,glycan array binding signal (z-score),[24],0.162
same,glycan array binding signal (z-score),[25],0.155
same,glycan array binding signal (z-score),[26],-1
same,glycan array binding signal (z-score),Glc(a1-4)Glc,-0.103
same,glycan array binding signal (z-score),GlcA(b1-3)Gal,-0.832
same,glycan array binding signal (z-score),[27],0.486
same,glycan array binding signal (z-score),[28],0.619
same,glycan array binding signal (z-score),[29],3.64
same,glycan array binding signal (z-score),[30],0.828
same,glycan array binding signal (z-score),[31],5.83
same,glycan array binding signal (z-score),[32],2.75
same,glycan array binding signal (z-score),[33],-0.82
same,glycan array binding signal (z-score),[34],-0.886
same,glycan array binding signal (z-score),Kdn(a2-6)Gal(b1-4)GlcNAc,0.407
same,glycan array binding signal (z-score),Man(a1-2)Man(a1-3)Man,-1.07
same,glycan array binding signal (z-score),[35],-0.582
same,glycan array binding signal (z-score),[36],-0.784
same,glycan array binding signal (z-score),[37],0.361
same,glycan array binding signal (z-score),[38],3.01
same,glycan array binding signal (z-score),[39],0.192
same,glycan array binding signal (z-score),[40],-0.463
same,glycan array binding signal (z-score),[41],0.982
same,glycan array binding signal (z-score),Neu5Ac(a2-6)Gal,0.01
same,glycan array binding signal (z-score),[42],0.329
same,glycan array binding signal (z-score),[43],3.07
same,glycan array binding signal (z-score),Neu5Ac(a2-6)GalNAc,-0.621
same,glycan array binding signal (z-score),Neu5Ac(b2-6)GalNAc,-0.61
